Bioassay records: PubChem, National Center for Advancing Translational Sciences (NCATS)
FUS yeast rescue: suppressors of FUS proteinopathy in yeast | Potency, µM (highest dose often 76.6 µM), most hits filed as activators | 390,000 compounds, 0.24% hits | S. cerevisiae FUS-expressing, growth rescue, OD600, 24 h; note: nearly all actives have a fitted effect of over 55% in size
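Quantitative HTS measuring growth restoration of FUS-toxic yeast. Galactose-induced cells (OD 0.005) were exposed 24hr at 30C to compounds at several concentrations, then absorbance at 600 nm was recorded.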
aSyn yeast inh: rescues yeast growth from alpha-synuclein toxicity. 370,000 compounds, 0.14% hits. Yeast expressing alpha-synuclein, growth rescue, BacTiter-Glo, 24 h. Potency, µM (highest dose often 46.1 µM), hits mostly activators; note: nearly all actives have a fitted effect of over 65% in size
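Screening used galactose-induced yeast with toxic alpha-synuclein levels, exposed to compound for 24 hr at 30 deg C. Cell growth, read with BacTiter-Glo luminescence, gave the measured signal.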
TDP43 rescue: inhibitors of TDP-43 toxicity in yeast; TDP-43 expressing yeast growth rescue, BacTiter-Glo, 24 h; Potency, µM (top dose mostly 46.1 µM), hits mostly activators; 410,000 compounds, 1.8% hits; AID 652104; note: nearly all actives have a fitted effect of over 50% in size
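In this qHTS, compounds that restore growth of yeast expressing TDP-43 appear as activators. Cells (OD600=0.02, galactose medium, raffinose-pregrown) are incubated with compound 24 hr at 30 deg C and growth is quantified by BacTiter-Glo.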
Abeta rescue: compounds reversing amyloid beta toxicity in yeast | 410,000 compounds, 0.063% hits | AID 1347071 | yeast expressing A-beta42, growth rescue, OD600, 48 h; response scale: 0% DMSO, 100% iron-clioquinol control | Potency, µM (highest dose often 46.1 µM), hits mostly activators; note: nearly all actives have a fitted effect of over 55% in size
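Yeast growth medium received pinned compounds, then yeast cells expressing toxic A-beta were added; plates incubated at 30 C for 48 hr. Growth read as absorbance at 600 nm, normalized to DMSO and equimolar FeCl3 plus clioquinol controls.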
Each line names hits and unclear results; the compound was inactive in the other large screens; ! = a repeat was not active. A selection: hits, their analogues and other compounds. The true share with any hit is near 2.1%. Calls come from the whole dose curve; as a rule, active = well fitted curve in the direction sought with a large enough effect; inconclusive = small, poorly fitted or top-dose-only effect, or another doubt; inactive = no such curve, though single readings can be large; an effect the other way counts as inactive or inconclusive.

COc1ccc(NC(=O)c2cc(-c3cc(F)ccc3OCC3CCCO3)n[nH]2)cc1OC (configuration not stated)	FUS yeast rescue inconclusive
O=C(NCCc1ccccc1Cl)c1ccc2c(=O)n(-c3ccccc3)c(=O)[nH]c2c1	none (no result: aSyn yeast inh)
COc1ccc(C2CC(c3ccccc3C(F)(F)F)=NN2c2ccc(S(N)(=O)=O)cc2)cc1 (configuration not stated)	none
O=c1c2ccccc2nnn1Cc1cccc2ccccc12	TDP43 rescue 13µM, Abeta rescue inconclusive
O=S(=O)(c1ccc2ccccc2c1)N1CCN(c2nc(-c3ccccc3)nc3ccccc23)CC1	none (no result: FUS yeast rescue, TDP43 rescue, Abeta rescue)
COCCCN(C(C)=O)c1nc(-c2ccc(OC)cc2)cs1	TDP43 rescue 11.2µM
COc1ccc(OC)c(-c2csc(-c3c(N)c(C(=O)c4ccc(Cl)cc4)n4ccccc34)n2)c1	none (no result: aSyn yeast inh)
O=C(C1CC1)N1CCN(c2nc3ccccc3s2)CC1	none
Cn1c(SCc2ccc(Br)cc2)nnc1-c1cccs1	TDP43 rescue 14µM
S=c1[nH]nc(Nc2ccc(Cl)cc2)s1	none
O=C(O)c1ccc(/C=N/Nc2ccc(C(F)(F)F)cn2)cc1	TDP43 rescue 8.9µM
CC(C)c1ccc(Nc2c(-c3ccccc3O)nc3cnccn23)cc1	TDP43 rescue 25µM (no result: aSyn yeast inh)
COC(=O)C1=C(C)N(Cc2ccccc2)C(=S)N[C@H]1c1ccc(Br)cc1	FUS yeast rescue inconclusive, TDP43 rescue 15.8µM
CC(C)(C)Cc1c(-c2ccco2)nc2ccc(Cl)cn12	aSyn yeast inh inconclusive, TDP43 rescue 11.2µM
Oc1c(N=Nc2nn[nH]n2)ccc2ccccc12	FUS yeast rescue inconclusive, TDP43 rescue 35µM
FC(F)(F)c1ccc(-c2noc(-c3ccccc3Br)n2)cc1	none (no result: aSyn yeast inh)
COc1cccc(COC(=O)c2nn(-c3ccccc3)nc2N)c1	TDP43 rescue 35.5µM!
COc1ccc2cc(C(=O)N/N=C/c3sc4ccccc4c3O)ccc2c1	aSyn yeast inh 10µM (no result: FUS yeast rescue)
C=CCN(CC=C)C(=S)NC(=O)c1ccc(OC)cc1	none
CCOc1c2ccoc2nc2c(OC)c(OC)ccc12	none
COc1ccccc1CNC(=O)COCc1cc(-c2ccc3c(c2)OCO3)on1	FUS yeast rescue inconclusive, TDP43 rescue 22µM (no result: aSyn yeast inh)
CCOC(=O)c1sc(N)c(C(=O)Nc2ccccc2)c1C	TDP43 rescue 12.6µM
C[n+]1ccnc2cc(Cl)ccc21	none (no result: FUS yeast rescue, TDP43 rescue, Abeta rescue)
CCOc1ccc(CCN2C(=O)C(=O)N([C@@H](Cc3ccc(O)cc3)CN3CCC[C@H]3CN3C(=O)C(=O)NC[C@@H]3Cc3ccccc3)C[C@@H]2Cc2ccc(O)cc2)cc1	FUS yeast rescue inconclusive
N#Cc1ccc(NC2c3ccccc3CC2O)cc1 (configuration not stated)	none (no result: FUS yeast rescue)
CCn1cc(C(=O)OCC(=O)c2cc(C)n(-c3ccccc3)c2C)c(=O)c2ccc(C)nc21	none
C[C@H](CO)N1C[C@H](C)[C@@H](CN(C)C(=O)Nc2ccc(C(F)(F)F)cc2)Oc2c(NC(=O)C3CCCCC3)cccc2C1=O	FUS yeast rescue inconclusive, TDP43 rescue inconclusive
COc1ccc(C(=O)NCC2OCCc3ccccc32)c(O)c1 (configuration not stated)	TDP43 rescue 14µM
COc1ccc(-c2cccc(NS(=O)(=O)c3cc(C(F)(F)F)ccc3Cl)c2)nn1	none (no result: aSyn yeast inh)
Cc1nc2ccccc2n1Cc1ccccc1	none
Cc1cc(-c2ccccc2)n2nc(C)c(C#N)c2n1	TDP43 rescue 16µM
CCOC(=O)c1cc(-c2ccc(C)cc2)n(CCC(=O)NC(C)CC)c1C (configuration not stated)	TDP43 rescue 14.1µM
O=c1c2ccccc2nnn1CSc1ccc2ccccc2n1	aSyn yeast inh inconclusive, TDP43 rescue 18µM (no result: FUS yeast rescue)
COc1ccc(N2CCN(C(=O)CSc3ncnc4scc(-c5ccc(C)cc5)c34)CC2)cc1	TDP43 rescue 11.2µM
C[C@H]1C2CC(OC(=O)Nc3ccc(C#N)cc3)C(C2)[C@H]2CCCCN21 (some centres not stated)	none (no result: aSyn yeast inh, TDP43 rescue, Abeta rescue)
CCC(=O)N1N=C(c2ccc(C)o2)CC1c1ccc(Br)cc1 (configuration not stated)	TDP43 rescue 17.8µM (no result: FUS yeast rescue)
COC(=O)[C@]12C[C@H](CC(=O)NCCC(C)C)C(=O)N(Cc3ccco3)C1=C[C@H](C1CCCC1)O[C@@H]2C	none (no result: aSyn yeast inh, TDP43 rescue, Abeta rescue)
Cc1ccc(NC(=O)c2cc3c([nH]c2=O)CC(c2ccccc2)CC3=O)cc1 (configuration not stated)	none (no result: FUS yeast rescue, TDP43 rescue, Abeta rescue)
COc1ccc(NC(=O)CCn2nc(-c3ccccc3OC)c3c(C)cc(C)nc32)cc1	TDP43 rescue 14µM (no result: aSyn yeast inh)
COc1cccc(-c2cc3nc(C)cc(N4CCN(C(=O)c5ccoc5)CC4)n3n2)c1	none
COc1ccc(Cc2c(-c3ccco3)nc3ccc(Br)cn23)c(C)c1	aSyn yeast inh inconclusive, TDP43 rescue 4.47µM
O=C(N[C@H](Cc1ccc(Cl)cc1)C(=O)O)OCC1c2ccccc2-c2ccccc21	none
COc1cccc(/C=N/NC(=O)c2c(C)nc3ccc(Br)cn23)c1	none
Cc1ccc(NC(=S)NNC(=O)C2CC2c2ccc(C)cc2)cc1 (configuration not stated)	FUS yeast rescue 28µM, Abeta rescue inconclusive
O=C(Nc1cc(Cl)cc(Cl)c1)c1ccc(F)c(S(=O)(=O)N2CCN(c3ccccc3F)CC2)c1	none (no result: aSyn yeast inh)
C=CCn1c(C)cc(C(=O)CSc2nc3ccccc3c(=O)[nH]2)c1C	TDP43 rescue 10µM
N/C(=N/OC(=O)c1cccc([N+](=O)[O-])c1)c1cccc([N+](=O)[O-])c1	none
CNc1nc(N)c([N+](=O)[O-])c(Nc2cccc(OC)c2)n1	none (no result: aSyn yeast inh, TDP43 rescue, Abeta rescue)
CCCCCCCCc1nc(=S)[nH][nH]1	TDP43 rescue 13µM
CCc1ccccc1NC(=O)N1CC(CC)Oc2ccc(Cl)cc21 (configuration not stated)	FUS yeast rescue inconclusive (no result: aSyn yeast inh)
CC(C)n1ncc2c(C(=O)Nc3cccc(C#N)c3)cc(C3CC3)nc21	TDP43 rescue 22.4µM
O=C(c1cccs1)C1CCN(c2ncnc3sccc23)CC1	none (no result: aSyn yeast inh, TDP43 rescue, Abeta rescue)
Cc1cccc(NC(c2ccc(O)cc2)c2ccc3ccc(C)nc3c2O)n1 (configuration not stated)	FUS yeast rescue 15.8µM
CC(C)CN1C(=O)C[C@]2(C(=O)N(C)c3ccc(NS(=O)(=O)C4CC4)cc32)C1c1ccccc1 (some centres not stated)	none (no result: aSyn yeast inh, TDP43 rescue, Abeta rescue)
O=C(CCS(=O)(=O)c1ccccc1)Nc1ccc(F)cc1F	none (no result: aSyn yeast inh, TDP43 rescue, Abeta rescue)
COc1ccc(-c2csc3ncnc(N4CCN(S(=O)(=O)c5cccs5)CC4)c23)cc1	TDP43 rescue 12.6µM
CC(C)c1cnc2c(c1SCC(=O)Nc1cccc([N+](=O)[O-])c1)c(=O)n(C)c(=O)n2C	TDP43 rescue 11µM (no result: aSyn yeast inh)
